Measured values from PubChem BioAssay AID1159580 (chemical genetic matrix, 2015).
Where “and” joins values, the source holds several entries; their conditions need not be identical. Equal entries are not always repeated. The campaign covered roughly 5,500 compounds. About 2,000 (36%) were called active. Roughly 18% stayed inconclusive and do not appear here. Cut-off read from the data, not from the text of the source: active = normalized growth mostly below about 0.91 (no sharp cut-off); inconclusive = no clear call, values can overlap the other calls; inactive = mostly above about 0.92. The list shows a part of the results.

Assay: chemical genetic growth profiling, strain panel (AID 1159580);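 note: tested at 20 µM; growth read once vehicle control cultures reached saturation at 30 °C; 1 = growth at the plate median or of vehicle wells; lower values mean less growth of the strain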
Conditions: S. cerevisiae deletion strains, growth OD

Measured: normalized growth

c1ccc2c(c1)CCCC2C1=NCCN1 (centres undefined)
inactive: locus YAL013W, strain DEP1, hits give low values 1.01 and 1 | locus YAL021C, strain ccr4, hits give low values 1.02 | locus YAL026C, strain drs2, hits give low values 1.02 | locus YAL030W, strain snc1, hits give low values 1.02 | locus YAL040C, strain CLN3, hits give low values 1.05 | locus YBL061C, strain skt5, hits give low values 1.02 | locus YBR009C, strain hhf1, hits give low values 1.03 | locus YBR021W, strain FUR4, hits give low values 1.05 | locus YBR023C, strain chs3, hits give low values 1.02 | locus YBR171W, strain sec66, hits give low values 1.03 | locus YBR229C, strain ROT2, hits give low values 1.01 | locus YBR231C, strain swc5, hits give low values 1.02 | locus YBR279W, strain paf1, hits give low values 1.01 | locus YCL011C, strain gbp2, hits give low values 1.02 | locus YCL016C, strain dcc1, hits give low values 1.02 | locus YCL029C, strain bik1, hits give low values 0.995 | locus YCL061C, strain MRC1 (second series), hits give low values 1.01 | locus YCL069W, strain vba3, hits give low values 1.02 | locus YCR088W, strain abp1, hits give low values 1.02 | locus YDL005C, strain med2, hits give low values 1.02 | locus YDL035C, strain GPR1, hits give low values 1.02 | locus YDL040C, strain nat1, hits give low values 1.02 | locus YDL074C, strain BRE1, hits give low values 1.01 | locus YDL101C, strain DUN1, hits give low values 1.01 | locus YDL134C, strain PPH21, hits give low values 1.01 | locus YDL185W, strain tfp1, hits give low values 0.993 | locus YDL192W, strain arf1, hits give low values 1 | locus YDR001C, strain nth1, hits give low values 1.01 | locus YDR069C, strain doa4, hits give low values 1 | locus YDR101C, strain arx1, hits give low values 0.995 | locus YDR137W, strain rgp1, hits give low values 1.03 | locus YDR150W, strain NUM1, hits give low values 1.01 | locus YDR159W, strain sac3, hits give low values 1.02 | locus YDR162C, strain NBP2, hits give low values 1.02 | locus YDR195W, strain ref2 1.01 | locus YDR297W, strain sur2, hits give low values 1.03 | locus YDR318W, strain mcm21, hits give low values 1.01 | locus YDR334W, strain swr1, hits give low values 1.02 | locus YDR335W, strain msn5, hits give low values 1.03 | locus YDR363W, strain ESC2, hits give low values 1.02 | locus YDR388W, hits give low values 1.01 | locus YDR392W, strain spt3, hits give low values 1.03 | locus YDR502C, strain sam2, hits give low values 0.991 | locus YEL003W, strain gim4, hits give low values 1.02 | locus YEL037C, strain rad23, hits give low values 1.03 | locus YEL061C, strain CIN8 (second series), hits give low values 1.02 | locus YEL061C, strain CIN8, hits give low values 1.01 | locus YER002W, strain NOP16, hits give low values 0.992 | locus YER015W, strain faa2, hits give low values 1.02 | locus YER016W, strain bim1, hits give low values 1.03 | locus YER110C, hits give low values 1.01 | locus YER111C, strain swi4, hits give low values 1.03 | locus YER155C, strain BEM2 (second series), hits give low values 1.04 | locus YER155C, strain BEM2, hits give low values 1.01 | locus YER167W, strain BCK2, hits give low values 1.01 | locus YFR010W, strain ubp6, hits give low values 1.01 | locus YGL078C, strain dbp3, hits give low values 0.989 | locus YGL086W, strain mad1, hits give low values 0.998 | locus YGL167C, strain pmr1, hits give low values 1.04 | locus YGL173C, strain kem1, hits give low values 1.02 | locus YGL227W, strain vid30, hits give low values 1.03 | locus YGL240W, strain doc1, hits give low values 1.03 | locus YGL248W, strain PDE1, hits give low values 1.01 | locus YGL253W, strain hxk2, hits give low values 1.03 | locus YGR135W, strain pre9, hits give low values 0.987 | locus YGR229C, strain SMI1, hits give low values 1.02 and 1.03 | locus YGR252W, strain gcn5, hits give low values 0.971 | locus YHR013C, strain ard1, hits give low values 1.05 | locus YHR027C, strain rpn1, hits give low values 1.01 | locus YHR030C, strain SLT2, hits give low values 1.01 and 0.988 | locus YHR079C, strain IRE1 (second series), hits give low values 1.01 | locus YHR079C, strain IRE1, hits give low values 0.976 | locus YHR094C, strain hxt1, hits give low values 1 | locus YHR129C, strain ARP1, hits give low values 1.01 | locus YHR142W, strain chs7, hits give low values 1.02 | locus YHR200W, strain rpn10, hits give low values 0.997 | locus YIL066C, strain RNR3, hits give low values 1.01 | locus YIL073C, strain SPO22, hits give low values 1.02 | locus YIL125W, strain kgd1, hits give low values 0.958 | locus YIR030C, strain dcg1, hits give low values 0.999 | locus YJL092W, strain hpr5, hits give low values 1.02 | locus YJL095W, strain BCK1 (second series), hits give low values 1.02 | locus YJL095W, strain BCK1, hits give low values 1 and 0.971 | locus YJL115W, strain asf1, hits give low values 1.01 | locus YJL129C, strain trk1, hits give low values 1.02 | locus YJL134W, strain LCB3, hits give low values 1.01 | locus YJL154C, strain vps35, hits give low values 1.02 | locus YJL164C, strain tpk1, hits give low values 1.02 | locus YJL166W, strain qcr8, hits give low values 1.02 | locus YJL168C, strain set2, hits give low values 1 | locus YJL187C, strain SWE1 (second series), hits give low values 1.02 | locus YJR043C, strain POL32, hits give low values 1.01 | locus YJR066W, strain TOR1, hits give low values 0.945 | locus YJR075W, strain HOC1, hits give low values 1.01 and 0.998
